Assay results from the supplement of paper PMC11001985.

Compound: C#CCNC(=O)CCSSCCC(=O)NCCc1ccc(C=O)c(C=O)c1
Test: lysine labeling ratio R10:1 (500 µM / 50 µM probe), SILAC-ABPP in living cells; higher = lower intrinsic lysine reactivity toward the probe, active = 2 or less
Settings: HeLa; probe concentrations 500 vs 50 µM
How it was run: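 Each lysine carries an R value: the filtered median of MS1 peptide ratios of high probe to low probe, with the median then taken over forward and reverse replicates. These came from living SILAC light and heavy HeLa cells in PBS at room temperature labelled with an alkyne-tagged, disulfide-linked lysine probe at 500 µM or 50 µM, in forward and reverse swaps. The lysates were mixed, clicked to biotin-azide, trypsin-digested, captured on neutravidin, released by DTT, alkylated and run by LC-MS/MS on a TIMS-TOF Pro. The highest value allowed is 20.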

UniProt Q15149, sequence (Q15149 whole entry): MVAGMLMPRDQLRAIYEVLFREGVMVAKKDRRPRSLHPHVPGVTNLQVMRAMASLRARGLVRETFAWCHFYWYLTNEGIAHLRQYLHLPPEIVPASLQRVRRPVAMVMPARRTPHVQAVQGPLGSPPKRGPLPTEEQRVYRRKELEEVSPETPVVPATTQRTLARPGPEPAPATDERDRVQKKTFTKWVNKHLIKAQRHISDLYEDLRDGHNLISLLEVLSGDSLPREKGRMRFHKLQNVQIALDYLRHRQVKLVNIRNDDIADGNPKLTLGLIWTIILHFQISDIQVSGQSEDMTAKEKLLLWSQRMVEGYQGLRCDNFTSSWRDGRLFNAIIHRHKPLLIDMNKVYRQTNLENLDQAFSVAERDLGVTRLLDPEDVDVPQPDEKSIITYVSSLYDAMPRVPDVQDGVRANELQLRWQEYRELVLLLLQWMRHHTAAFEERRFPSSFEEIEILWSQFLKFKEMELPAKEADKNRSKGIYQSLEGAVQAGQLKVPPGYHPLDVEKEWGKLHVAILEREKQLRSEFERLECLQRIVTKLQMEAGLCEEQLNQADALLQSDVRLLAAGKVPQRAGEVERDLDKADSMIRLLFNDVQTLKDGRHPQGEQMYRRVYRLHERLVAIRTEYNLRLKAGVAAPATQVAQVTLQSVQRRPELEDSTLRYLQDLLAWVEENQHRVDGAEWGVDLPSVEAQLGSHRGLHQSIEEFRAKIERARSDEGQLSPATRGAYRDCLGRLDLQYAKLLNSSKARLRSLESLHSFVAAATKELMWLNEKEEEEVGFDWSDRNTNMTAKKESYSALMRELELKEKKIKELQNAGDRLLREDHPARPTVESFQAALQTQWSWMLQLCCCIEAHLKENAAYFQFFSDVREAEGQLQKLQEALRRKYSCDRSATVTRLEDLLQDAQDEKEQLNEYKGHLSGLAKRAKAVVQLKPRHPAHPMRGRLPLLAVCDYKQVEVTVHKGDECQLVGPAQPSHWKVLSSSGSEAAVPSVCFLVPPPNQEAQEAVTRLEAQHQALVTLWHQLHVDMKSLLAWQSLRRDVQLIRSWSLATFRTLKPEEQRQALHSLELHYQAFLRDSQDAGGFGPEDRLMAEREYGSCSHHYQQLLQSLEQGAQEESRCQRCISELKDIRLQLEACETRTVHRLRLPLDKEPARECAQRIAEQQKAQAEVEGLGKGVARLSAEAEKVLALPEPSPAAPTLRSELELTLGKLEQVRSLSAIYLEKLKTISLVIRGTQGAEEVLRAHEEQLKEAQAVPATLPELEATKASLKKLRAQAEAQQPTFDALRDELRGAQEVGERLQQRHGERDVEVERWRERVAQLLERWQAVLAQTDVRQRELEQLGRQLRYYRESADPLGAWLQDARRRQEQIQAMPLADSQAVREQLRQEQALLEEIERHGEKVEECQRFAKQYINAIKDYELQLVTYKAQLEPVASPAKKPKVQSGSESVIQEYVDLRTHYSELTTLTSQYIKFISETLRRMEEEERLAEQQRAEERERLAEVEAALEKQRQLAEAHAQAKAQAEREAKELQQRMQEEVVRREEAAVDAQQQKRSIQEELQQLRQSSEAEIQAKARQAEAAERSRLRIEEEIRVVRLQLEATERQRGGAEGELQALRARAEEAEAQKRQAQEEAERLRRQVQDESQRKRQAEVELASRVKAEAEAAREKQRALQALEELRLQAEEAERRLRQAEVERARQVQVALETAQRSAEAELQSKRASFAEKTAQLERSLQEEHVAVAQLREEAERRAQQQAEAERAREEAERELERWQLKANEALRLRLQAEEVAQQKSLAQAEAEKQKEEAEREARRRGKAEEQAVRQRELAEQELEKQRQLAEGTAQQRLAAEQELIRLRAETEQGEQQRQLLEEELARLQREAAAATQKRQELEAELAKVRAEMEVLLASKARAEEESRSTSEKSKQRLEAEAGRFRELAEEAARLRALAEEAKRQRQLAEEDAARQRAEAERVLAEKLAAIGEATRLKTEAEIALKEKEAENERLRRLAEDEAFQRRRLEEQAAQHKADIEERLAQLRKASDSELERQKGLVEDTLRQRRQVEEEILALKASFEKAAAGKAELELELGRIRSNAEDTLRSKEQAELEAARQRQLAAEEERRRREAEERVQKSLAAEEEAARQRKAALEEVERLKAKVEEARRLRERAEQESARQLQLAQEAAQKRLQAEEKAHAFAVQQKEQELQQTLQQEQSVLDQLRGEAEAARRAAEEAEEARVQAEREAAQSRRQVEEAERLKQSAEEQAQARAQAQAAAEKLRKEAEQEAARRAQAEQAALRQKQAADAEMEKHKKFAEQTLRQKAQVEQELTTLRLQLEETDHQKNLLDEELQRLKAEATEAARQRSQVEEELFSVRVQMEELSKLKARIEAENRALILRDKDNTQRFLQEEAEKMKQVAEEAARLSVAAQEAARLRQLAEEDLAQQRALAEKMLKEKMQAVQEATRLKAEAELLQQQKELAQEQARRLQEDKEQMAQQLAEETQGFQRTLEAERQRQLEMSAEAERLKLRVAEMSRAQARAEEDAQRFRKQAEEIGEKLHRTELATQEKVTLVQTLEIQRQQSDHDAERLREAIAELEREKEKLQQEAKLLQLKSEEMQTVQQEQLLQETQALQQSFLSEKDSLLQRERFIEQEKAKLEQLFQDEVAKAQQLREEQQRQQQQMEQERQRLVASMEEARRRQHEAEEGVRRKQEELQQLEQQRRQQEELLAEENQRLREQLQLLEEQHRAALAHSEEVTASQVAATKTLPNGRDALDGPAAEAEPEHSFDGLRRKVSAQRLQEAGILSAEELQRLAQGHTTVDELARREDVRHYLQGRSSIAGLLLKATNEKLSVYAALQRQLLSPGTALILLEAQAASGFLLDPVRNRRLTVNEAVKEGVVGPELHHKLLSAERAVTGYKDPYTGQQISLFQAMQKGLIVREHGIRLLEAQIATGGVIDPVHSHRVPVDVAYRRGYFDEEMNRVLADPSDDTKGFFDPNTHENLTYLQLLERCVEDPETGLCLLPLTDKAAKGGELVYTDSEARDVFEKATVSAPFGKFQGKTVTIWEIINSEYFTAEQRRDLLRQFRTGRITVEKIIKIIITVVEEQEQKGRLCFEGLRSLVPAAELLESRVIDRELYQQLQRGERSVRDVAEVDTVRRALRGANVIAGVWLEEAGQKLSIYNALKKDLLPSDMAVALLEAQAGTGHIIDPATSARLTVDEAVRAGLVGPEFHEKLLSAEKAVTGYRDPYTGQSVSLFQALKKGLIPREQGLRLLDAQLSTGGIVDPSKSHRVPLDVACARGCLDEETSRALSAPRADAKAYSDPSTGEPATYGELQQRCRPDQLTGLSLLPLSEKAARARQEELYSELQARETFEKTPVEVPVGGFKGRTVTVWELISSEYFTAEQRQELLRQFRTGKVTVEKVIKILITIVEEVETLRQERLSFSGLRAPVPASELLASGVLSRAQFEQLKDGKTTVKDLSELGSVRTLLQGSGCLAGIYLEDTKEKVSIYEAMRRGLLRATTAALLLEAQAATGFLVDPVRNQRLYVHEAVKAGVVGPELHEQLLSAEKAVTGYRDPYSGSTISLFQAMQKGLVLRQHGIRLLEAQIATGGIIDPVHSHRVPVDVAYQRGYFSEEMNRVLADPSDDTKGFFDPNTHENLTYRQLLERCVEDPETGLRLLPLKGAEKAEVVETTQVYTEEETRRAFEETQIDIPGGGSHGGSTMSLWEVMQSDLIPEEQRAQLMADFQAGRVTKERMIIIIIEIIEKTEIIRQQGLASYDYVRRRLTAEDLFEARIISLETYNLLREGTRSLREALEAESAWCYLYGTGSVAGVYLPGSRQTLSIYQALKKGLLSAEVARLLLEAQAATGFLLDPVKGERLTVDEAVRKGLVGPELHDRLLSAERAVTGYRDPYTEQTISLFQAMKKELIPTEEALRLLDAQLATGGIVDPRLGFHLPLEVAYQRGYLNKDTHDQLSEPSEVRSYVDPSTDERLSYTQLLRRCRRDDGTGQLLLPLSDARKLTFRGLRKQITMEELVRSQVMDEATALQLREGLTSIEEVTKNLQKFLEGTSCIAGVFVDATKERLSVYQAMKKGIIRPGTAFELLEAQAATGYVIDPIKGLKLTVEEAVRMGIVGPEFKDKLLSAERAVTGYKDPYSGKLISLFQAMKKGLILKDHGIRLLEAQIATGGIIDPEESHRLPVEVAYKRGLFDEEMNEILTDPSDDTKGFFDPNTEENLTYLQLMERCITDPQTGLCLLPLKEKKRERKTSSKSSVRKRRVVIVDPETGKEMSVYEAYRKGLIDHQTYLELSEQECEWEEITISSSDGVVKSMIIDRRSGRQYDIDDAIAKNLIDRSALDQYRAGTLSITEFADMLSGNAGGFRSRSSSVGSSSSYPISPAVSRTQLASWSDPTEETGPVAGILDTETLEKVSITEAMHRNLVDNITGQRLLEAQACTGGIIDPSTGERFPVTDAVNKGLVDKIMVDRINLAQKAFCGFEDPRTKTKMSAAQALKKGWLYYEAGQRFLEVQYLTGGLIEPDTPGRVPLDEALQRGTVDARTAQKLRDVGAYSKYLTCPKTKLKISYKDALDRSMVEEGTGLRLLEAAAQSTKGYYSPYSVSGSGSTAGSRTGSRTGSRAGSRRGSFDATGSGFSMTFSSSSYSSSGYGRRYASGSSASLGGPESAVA
UniProt Q9Y3C8, sequence (Q9Y3C8 whole entry): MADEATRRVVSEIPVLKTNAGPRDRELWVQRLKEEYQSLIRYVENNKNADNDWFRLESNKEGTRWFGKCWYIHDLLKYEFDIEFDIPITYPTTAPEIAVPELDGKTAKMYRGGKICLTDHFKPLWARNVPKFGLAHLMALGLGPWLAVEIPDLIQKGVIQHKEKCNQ
UniProt P62258, sequence (P62258 whole entry): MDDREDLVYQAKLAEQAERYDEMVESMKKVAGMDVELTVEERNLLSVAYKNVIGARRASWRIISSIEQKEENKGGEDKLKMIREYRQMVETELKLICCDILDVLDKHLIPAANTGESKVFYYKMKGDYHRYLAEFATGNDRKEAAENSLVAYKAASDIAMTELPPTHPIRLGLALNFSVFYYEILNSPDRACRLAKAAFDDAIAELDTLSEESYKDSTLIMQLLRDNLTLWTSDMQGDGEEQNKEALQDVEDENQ

“IGSF3 (lysine site: K191) (UniProt O75054)” was tested. Which “lysine labeling ratio R10:1” value did it give?
The value was 4.16 (inactive).

For “RPL4 (lysine site: K120) (UniProt P36578)”, which “lysine labeling ratio R10:1” value is on record?
Its value is 3.18 (inactive).

UniProt Q15149 (lysine site: K300) was tested. Which “lysine labeling ratio R10:1” value did it give?
The value was 2.94 (inactive).

Which “lysine labeling ratio R10:1” value does the source give for UniProt Q15149 (lysine site: K2099) here?
Its value is 4.12 (inactive).

With “HNRNPM (lysine site: K145) (UniProt P52272)” as the target, how does the “lysine labeling ratio R10:1” value read?
Its value is 2.08 (inactive).

For “CHCHD3 (lysine site: K37) (UniProt Q9NX63)”, which “lysine labeling ratio R10:1” value is on record?
Its value is 1.57 (active).

How did the “lysine labeling ratio R10:1” value turn out when “DSC2 (lysine site: K381) (UniProt Q02487)” was run?
Its value is 1.71 (active).

For “SQSTM1 (lysine site: K13) (UniProt Q13501)”, which “lysine labeling ratio R10:1” value is on record?
The value was 7.96 (inactive).

With “LRP1 (lysine site: K4230) (UniProt Q07954)” as the target, how does the “lysine labeling ratio R10:1” value read?
Its value is 10.8 (inactive).

For “SMC2 (lysine site: K222) (UniProt O95347)”, which “lysine labeling ratio R10:1” value is on record?
Its value is 1.74 (active).

With “FLOT1 (lysine site: K220) (UniProt O75955)” as the target, how does the “lysine labeling ratio R10:1” value read?
The value was 2.84 (inactive).

UniProt P62258 (lysine site: K125) was tested. Which “lysine labeling ratio R10:1” value did it give?
The value was 1.05 (active).

With FH (lysine site: K66) (UniProt P07954) as the target, how does the “lysine labeling ratio R10:1” value read?
Its value is 2.79 (inactive).

For “CNP (lysine site: K101) (UniProt P09543)”, which “lysine labeling ratio R10:1” value is on record?
Its value is 2.62 (inactive).

For “HDGF (lysine site: K197) (UniProt P51858)”, which “lysine labeling ratio R10:1” value is on record?
Its value is 2.54 (inactive).

How did the “lysine labeling ratio R10:1” value turn out when “H2AFX (lysine site: K37) (UniProt P16104)” was run?
The value was 2.89 (inactive).

How did the “lysine labeling ratio R10:1” value turn out when “RAB13 (lysine site: K172) (UniProt P51153)” was run?
Its value is 4.07 (inactive).

How did the “lysine labeling ratio R10:1” value turn out when “RPS19 (lysine site: K77) (UniProt P39019)” was run?
The value was 2.89 (inactive).

With UniProt P02533 (lysine site: K297) as the target, how does the “lysine labeling ratio R10:1” value read?
The value was 2.74 (inactive).

For UniProt P25705 (lysine site: K132), which “lysine labeling ratio R10:1” value is on record?
The value was 1.76 (active).

With “STMN1 (lysine site: K126) (UniProt P16949)” as the target, how does the “lysine labeling ratio R10:1” value read?
Its value is 2.8 (inactive).

Which “lysine labeling ratio R10:1” value does the source give for “COL5A1 (lysine site: K57) (UniProt P20908)” here?
Its value is 1.11 (active).

For “SERPINH1 (lysine site: K160) (UniProt P50454)”, which “lysine labeling ratio R10:1” value is on record?
The value was 2.81 (inactive).

“FKBP4 (lysine site: K390) (UniProt Q02790)” was tested. Which “lysine labeling ratio R10:1” value did it give?
Its value is 3.84 (inactive).

For “MTDH (lysine site: K195) (UniProt Q86UE4)”, which “lysine labeling ratio R10:1” value is on record?
The value was 1.36 (active).

For “LNPEP (lysine site: K923) (UniProt Q9UIQ6)”, which “lysine labeling ratio R10:1” value is on record?
The value was 5.14 (inactive).

How did the “lysine labeling ratio R10:1” value turn out when UniProt P08727 (lysine site: K216) was run?
Its value is 7.74 (inactive).

How did the “lysine labeling ratio R10:1” value turn out when “IGF2R (lysine site: K1924) (UniProt P11717)” was run?
The value was 3.04 (inactive).

How did the “lysine labeling ratio R10:1” value turn out when “ROR2 (lysine site: K382) (UniProt Q01974)” was run?
Its value is 1.95 (active).

For “SLC3A2 (lysine site: K255) (UniProt P08195)”, which “lysine labeling ratio R10:1” value is on record?
Its value is 1.64 (active).

With UniProt P26639 (lysine site: K243) as the target, how does the “lysine labeling ratio R10:1” value read?
Its value is 3.1 (inactive).

For “ACTN4 (lysine site: K643) (UniProt O43707)”, which “lysine labeling ratio R10:1” value is on record?
Its value is 7.08 (inactive).

With UniProt Q15149 (lysine site: K2903) as the target, how does the “lysine labeling ratio R10:1” value read?
The value was 2.51 (inactive).

How did the “lysine labeling ratio R10:1” value turn out when UniProt Q9UHN6 (lysine site: K278) was run?
Its value is 3.15 (inactive).

How did the “lysine labeling ratio R10:1” value turn out when UniProt Q15149 (lysine site: K3925) was run?
Its value is 3.1 (inactive).

For “PLS3 (lysine site: K59) (UniProt P13797)”, which “lysine labeling ratio R10:1” value is on record?
The value was 1.41 (active).

UniProt Q8N441 (lysine site: K154) was tested. Which “lysine labeling ratio R10:1” value did it give?
Its value is 1.13 (active).

For “PSEN1 (lysine site: K109) (UniProt P49768)”, which “lysine labeling ratio R10:1” value is on record?
Its value is 2.61 (inactive).

For “LRPAP1 (lysine site: K323) (UniProt P30533)”, which “lysine labeling ratio R10:1” value is on record?
Its value is 2.24 (inactive).

For “UFC1 (lysine site: K33) (UniProt Q9Y3C8)”, which “lysine labeling ratio R10:1” value is on record?
The value was 3.81 (inactive).
